Only some compounds are listed: those with a hit (about 1.2% of all), similar ones and a draw of the others.
TLR4 MyD88 comp: TLR4-MyD88 interaction inhibition in cells. O00206+Q99836. HeLa CL3-4 TLR4/MyD88 BLA complementation, FRET ratio. inhibition, % at 8.4 µM. 0.18% of 200,000 active; in the data active = inhibition above about 25%
ABHD5 PLIN5 PPI: ABHD5-PLIN5 protein interaction inhibition; inhibition, % at 4 µM; Q00G26+Q8WTS1; Split G. princeps luciferase complementation, luminescence, 4 h; 0.78% of 360,000 active; AID 602281;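 active = inhibition above the mean inhibition across every tested compound plus 3 SD, cut at about 22% in these data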
Target sequence (Q00G26 whole entry, looked up): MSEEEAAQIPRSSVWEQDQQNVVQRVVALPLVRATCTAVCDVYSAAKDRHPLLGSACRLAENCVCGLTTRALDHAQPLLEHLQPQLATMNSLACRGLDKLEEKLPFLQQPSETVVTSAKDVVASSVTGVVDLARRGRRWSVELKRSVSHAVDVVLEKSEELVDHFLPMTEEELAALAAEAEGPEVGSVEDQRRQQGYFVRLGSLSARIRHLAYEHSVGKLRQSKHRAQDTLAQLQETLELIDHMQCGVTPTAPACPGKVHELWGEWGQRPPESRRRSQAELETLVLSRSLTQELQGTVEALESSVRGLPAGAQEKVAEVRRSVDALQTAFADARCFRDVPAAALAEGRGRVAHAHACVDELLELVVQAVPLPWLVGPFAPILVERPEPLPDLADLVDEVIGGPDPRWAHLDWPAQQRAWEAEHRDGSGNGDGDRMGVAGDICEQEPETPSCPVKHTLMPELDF
Target sequence (Q8WTS1 whole entry, looked up): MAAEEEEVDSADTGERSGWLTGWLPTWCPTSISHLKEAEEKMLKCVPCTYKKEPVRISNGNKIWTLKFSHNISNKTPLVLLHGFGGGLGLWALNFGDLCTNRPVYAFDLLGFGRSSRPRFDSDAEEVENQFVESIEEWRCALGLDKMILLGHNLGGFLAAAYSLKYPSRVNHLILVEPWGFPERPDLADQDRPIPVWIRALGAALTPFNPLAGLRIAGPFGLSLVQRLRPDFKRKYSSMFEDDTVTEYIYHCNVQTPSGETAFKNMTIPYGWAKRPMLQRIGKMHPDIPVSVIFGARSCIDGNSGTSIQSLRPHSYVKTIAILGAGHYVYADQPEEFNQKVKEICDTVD
NOD2 RIPK2 PPI: blocks binding of human NOD2 to RIPK2. inhibition, % at 4.98 µM. CHO BLA complementation NOD2-RIPK2, CCF4 ratio. O43353. 0.38% of 360,000 active; in the data active = inhibition above about 21%
TLR9-MyD88 block: TLR9-MyD88 interaction inhibition. Q9NR96+Q99836. CHO BLA complementation TLR9-MyD88, CCF4 FRET ratio. inhibition, % at 4.98 µM. 0.21% of 340,000 active;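 active = inhibition above the mean over all tested compounds plus 3 SD, cut at about 21% in these data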
ABHD5-PLIN5 conf: ABHD5-PLIN5 interaction inhibition, confirmed | shares compounds with ABHD5 PLIN5 PPI | biochemical ABHD5-PLIN5 interaction, luminescence | inhibition, % at 4 µM | 67% of 2,200 active; in the data active = inhibition above about 23%
HNF4 split-luc: HNF4 split-luciferase signal hit, counter-screen. shares compounds with ABHD5 PLIN5 PPI. HNF4 dimerization, luminescence, biochemical. 77% of 2,200 active. inhibition, % at 4 µM;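 active = mean inhibition across replicate wells exceeding the computed hit threshold, cut at about 13% in these data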;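 note: light from luciferase halves that rejoin when HNF4 fusion proteins dimerize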
Hits are given with their value; - = inactive; . = no result shown; ! = not active in a repeat.

SMILES | TLR4 MyD88 comp | ABHD5 PLIN5 PPI | NOD2 RIPK2 PPI | TLR9-MyD88 block | ABHD5-PLIN5 conf | HNF4 split-luc
COc1ccc(CCC(=O)Nc2ncc(C)s2)cc1 | . | - | - | - | . | .
O=c1c(C(c2ccc(O)cc2)c2c(O)nc3n(c2=O)CCCS3)c(O)nc2n1CCCS2 | - | 29 | - | - | 84 | 71
CCCCC(=O)Nc1cccc(C(=O)Nc2ccccc2C(=O)O)c1 | - | 95 | - | - | - | -
CC(NC(=O)c1cccs1)C1CCCO1 (stereo not drawn) | . | - | - | - | . | .
CN1\C(=C/C=C/C=C/C=[N+](C)C)C(C)(C)c2ccccc21 | - | 24 | - | - | 49 | 38
O=C(CC1SC(N2CCOCC2)=NC1=O)Nc1cccc(C(F)(F)F)c1 (stereo not drawn) | . | - | - | - | . | .
CC(=O)/C=C1/C(=O)Nc2ccccc21 | - | 44.1 | - | - | 71.3 | 80.7
CCCOc1ccc(C2CC(=O)Nc3cc(OC)c(OC)cc32)cc1 (stereo not drawn) | . | - | - | - | . | .
O=C(/C=C/c1ccc(-c2ccccc2[N+](=O)[O-])o1)c1ccc(F)cc1 | - | 28.9 | - | - | 42.6 | 32.7
CCOC(=O)c1cc2c(=O)n3cccc(C)c3nc2n(Cc2ccco2)c1=NC(=O)c1cccnc1 | - | 24.4 | - | - | 46.5 | 57.8
CCOC(=O)c1sc(NC(=O)c2cc(-c3ccccc3)nc3ccccc23)c(C#N)c1C | - | - | - | - | . | .
CN(C)C(=O)COc1ccc(C(=O)/C=C/c2cccnc2)cc1 | . | 28 | - | - | 52 | 46
Cc1c(C)n2c(SCC(=O)NCc3ccc4c(c3)OCO4)nnc2[nH]c1=O | . | - | - | - | . | .
O=C1ON=C(c2ccccc2)/C1=C\c1ccco1 | . | - | - | - | . | .
N#CC1=C(Nc2ccccc2Cl)SC2(CCCC2)NC1=O | . | 33 | - | . | - | 19
O=C1NC[C@H](CCCCN2CCN(CCC3CCCCC3)C(=O)C2=O)N(CC2CCCCC2)C1=O | . | - | - | . | . | .
O=C(N/N=C/C=C/c1ccco1)C(O)c1ccccc1 (stereo not drawn) | - | 34.9 | - | - | 47.2 | 59.6
COc1cc(/C=C/C=C2/CC/C(=C/C=C/c3ccc(O)c(OC)c3)C2=O)ccc1O | . | 25.6 | - | - | 62.4 | 68.0
CC1=CC(=O)N(c2ccn(C)n2)C1=O | . | 25 | - | - | 36 | 39
COC(=O)C1=C(C)N(Cc2ccco2)C(=O)/C1=C\c1ccc(N(C)C)cc1 | - | - | - | - | . | .
CC(O)(c1cccnc1)c1nc(-c2cccc(C(F)(F)F)c2)cs1 (stereo not drawn) | . | - | - | . | . | .
CCOC(=O)c1ccc(NC(=O)CSc2nc3c(c(=O)n2CC)SC(C)C3)cc1 (stereo not drawn) | - | 81 | - | - | - | -
CCN(Cc1ccncc1)Cc1ccc(OC)cc1OC | . | 26.3 | - | - | - | -
CC(C)C(NS(=O)(=O)c1ccccc1)C(=O)OCc1cc([N+](=O)[O-])cc2c1OCOC2 (stereo not drawn) | - | 45 | - | - | - | -
COc1ccc(C(C(=O)NC2CCCC2)N(Cc2cccnc2)C(=O)Cc2cccs2)c(OC)c1 (stereo not drawn) | . | - | - | - | . | .
SMILES | TLR4 MyD88 comp | ABHD5 PLIN5 PPI | NOD2 RIPK2 PPI | TLR9-MyD88 block | ABHD5-PLIN5 conf | HNF4 split-luc
O=C1/C(=C/c2ccccc2)Nc2ccccc21 | - | - | - | - | . | .
O=C(Cn1sc2ccccc2c1=O)Nc1ccccc1 | . | 64 | - | - | 81 | 116
O=C1Nc2ccc(Br)cc2/C1=C/C(=O)c1ccccc1 | . | 85.3 | - | - | 87.6 | 80.3
CC1C(=O)NN=C1C(=O)N/N=C\C(Br)=C\c1ccccc1 (stereo not drawn) | - | 33.7 | - | - | - | 22.0
Cn1nnc2cc(C(=O)Nc3ccccc3F)ccc21 | . | - | - | - | . | .
Cc1cc(C)nc(SC2=CS(=O)(=O)c3ccccc32)n1 | - | - | - | - | . | .
CCOC(=O)C1(C)CCCCCN1C(=O)c1ccc(SC(F)(F)F)cc1 (stereo not drawn) | . | - | - | . | . | .
O=C(COC(=O)C1=NN(c2ccccc2)C(=O)CC1)Nc1nc(-c2ccc(F)cc2)cs1 | . | - | - | - | . | .
CC(C)C[C@H](NC(=O)OC(C)(C)C)C(=O)N[C@@H](CO)[C@H](O)[C@@H]1C[C@@H]1C(=O)NC1CCCCC1 | . | - | - | - | . | .
CCOc1cc(CNCCO)cc(Br)c1OCc1ccccc1Cl | - | 28.1 | - | - | - | -
Cc1nc(-c2ccc(S(=O)(=O)Oc3ccc(Cl)cc3Cl)s2)cs1 | . | - | - | - | . | .
COc1ccc(CCC(=O)NCC(=O)OCc2ccccc2)cc1 | . | - | - | - | . | .

From PubChem BioAssay
